Reference: PubChem BioAssay AID651644 (National Center for Advancing Translational Sciences (NCATS), 2012)
Out of some 360,000 compounds screened, about 750 (0.21%) were called active. Entries that show only a call come without a potency. Not shown: some 2% with an inconclusive outcome. Calls follow the shape of the dose curve; as a rule, active = well fitted falling curve with a large enough effect; inconclusive = small, poorly fitted or top-dose-only effect; inactive = no such curve, though single readings can be large or run the other way. Many of the other results were omitted from the sample, so actives are more common in it than they were.

assay: qHTS Assay for Inhibitors of the HIV-1 protein Vpr; also: nearly all actives have a fitted effect of over 50% in size; conditions: S. pombe RE007 Vpr strain, BacTiter-Glo ATP luminescence, 24 h; series mostly up to 92.2 µM
Excerpt: Human immunodeficiency virus type 1 (HIV-1), the causative agent of AIDS, contains a protein called viral protein R (Vpr) that plays an important role in the viral life cycle and the pathogenesis of HIV-1.
These Vpr specific activities include cytoplasmic-nuclear shuttling, induction of cell cycle G2 arrest and cell killing. The cytoplasmic-nuclear shuttling is believed to participate in nuclear transport of the proviral integration complex (PIC). The cell cycle G2 arrest induced by Vpr is thought to suppress human immune functions by preventing T cell clonal expansion and to provide an optimized cellular environment for maximal levels of viral replication. In addition, Vpr induces apoptosis, which may contribute to the depletion of CD4 T cells in HIV-infected patients. Since the Vpr-specific activities have been linked to such clinical manifestation of AIDS as activation of viral replication, suppression of host immune responses and depletion of CD4+ T-lymphocytes, identification of new molecular probes that can inhibit the Vpr activities could potentially provide a new approach to reduce Vpr-mediated detrimental effects in HIV-infected patients, and thus prolong patient's lives. Currently, there are no anti-Vpr drugs.
A fission yeast (Schizosaccharomyces pombe) model system for the Vpr studies has been developed which measures HIV-1 Vpr-induced cell death. This assay will be used for to screen the NIH Molecular Libraries Small Molecule Repository (MLSMR) identify small molecule HIV-1 Vpr inhibitors.
NIH Chemical Genomics Center [NCGC]
NIH Molecular Libraries Probe Centers Network [MLPCN]
Assay Submitter (PI): Richard Zhao, University of Maryland
The fission yeast RE007 strain was used, which carries a single integrated copy of HIV-1 vpr gene in the yeast chromosome. The starting culture was frozen stock 100ul of yeast RE007 in 150ml of *PMG+AL medium, Incubation in 30 degree plus 99% humidity for 18 hours. Next day dispensed 2.5ul of PMG+AL medium in each well to 1536 well white solid plate, then 23nL compound were delivered to each well using a pin tool. Check OD for overnight culture and add cell density at 0.01 for each well, incubation in 30 degree plus 99% humidity for 24 hours. After add 5 ul of *BacTiter/Glo detect reagent to each well at room temperature for 5 minutes then to red out results with Viewlux CCD camera.
Potency is read from the fitted curve at half-maximal effect.

Row | SMILES | Potency
1 | O=c1c2ccccc2ncn1CCc1ccncc1 | inactive
2 | CC1(C)CC[C@]2(C(=O)O)CC[C@]3(C)C(=CCC4[C@@]5(C)CC[C@H](O)C(C)(C)C5[C@H](O)C[C@]43C)[C@@H]2C1 (some centres undefined) | inactive
3 | Cc1cccc(C(=O)Nc2ccccc2-c2nnn(CC(=O)Nc3ccc4c(c3)OCCO4)n2)c1 | inactive
4 | COc1ccc(C(=O)Nc2ccccc2C(=O)N/N=C/c2ccccc2OC)cc1 | 35.5 µM (active)
5 | CN(C)CC1Oc2ccccc2OC1(O)c1ccccc1 (centres undefined) | 10 µM (active)
6 | O=C(c1cccc(Br)c1)N1CCN(C2=NS(=O)(=O)c3ccccc32)CC1 | inactive
7 | CCOC(=O)c1ccc(N2C(=O)CC(N(C)Cc3ccccc3)C2=O)cc1 (centres undefined) | 12.6 µM (active)
8 | Cc1cc(C)c2c(n1)sc1c(=O)n(-c3ccccc3)c(=O)[nH]c12 | inactive
9 | CN(C)NC(=O)C(NC(=O)c1ccc(N)cc1)C12CC3CC(CC(C3)C1)C2 (centres undefined) | inactive
10 | O=C(CP(=O)(c1ccccc1)c1ccccc1)N1CCOCC1 | inactive
11 | O=C1C(Cl)=C(Oc2ccccc2)C(=O)c2ccccc21 | 3.16 µM (active)
12 | C=CCOc1ccc(/C=C/C(=O)OCC(=O)NC2CCCCCC2)cc1 | inactive
13 | Cc1cc(C)cc(NC(=O)c2cccc(NC(=O)C3C4CC5OC(=O)C3C5C4)c2)c1 (centres undefined) | inactive
14 | O=S1(=O)CCOC[C@H](CC2CCCCC2)N1Cc1ccc(F)cc1 | inactive
15 | CCC1Nc2ncnc(N3CCN(c4ccccc4)CC3)c2N(Cc2ccc(Cl)cc2)C1=O (centres undefined) | inactive
16 | CC1CCCC(C)N1C(=O)CN1CCN(c2nc(-c3ccc(F)cc3)cs2)CC1 (centres undefined) | inactive
17 | Cc1cc(NC(=O)Cn2nc(C(F)(F)F)c3c2CCCC3)no1 | inactive
18 | Cc1ccc(OCCCCc2c(C)n[nH]c2C)cc1 | inactive
19 | CCCCc1c(O)nc2n(c1=O)CCS2 | inactive
20 | O=[N+]([O-])c1ccc(C=Nc2ccc(Cl)cc2Cl)s1 | 3.16 µM (active)
21 | CCCCCCCCc1c(O)nc(-n2[nH]c(C)c(CCO)c2=O)[nH]c1=O | inactive
22 | Cc1nonc1C(=O)N/N=C/c1ccc(O)cc1 | 25.1 µM (active)

Row | SMILES | Potency
23 | O=C(N/C(=C/c1ccc(Cl)cc1)C(=O)N1CCCCC1)c1ccco1 | inactive
24 | CCOC(=O)C1=C(c2ccc(OC)cc2)C(=O)c2ccccc2C1=O | 20 µM (active)
25 | O=[N+]([O-])c1ncc(Br)cc1Nc1ccccc1 | inactive
26 | O=C(CC1C(=O)NCCN1Cc1ccc(-c2ccccc2)cc1)NCc1ccncc1 (centres undefined) | inactive
27 | CCOC(=O)c1ccc(N2C(=O)CC(Sc3nc(O)c(CC)c(=O)[nH]3)C2=O)cc1 (centres undefined) | inactive
28 | CCOc1ncccc1C(=O)Nc1ccc2c(c1)OCCO2 | inactive
29 | O=C(Nc1nnc(C2COc3ccccc3O2)o1)c1ccc(F)cc1 (centres undefined) | inactive
30 | CN1CCN(C(=O)c2ccccc2NC(=O)COc2ccccc2Cl)CC1 | inactive
31 | Cc1nn(CCCC(=O)NCc2ccccc2Cl)c(=O)c2nccn12 | inactive
32 | Cn1cnnc1SCC(=O)NNC(=O)COc1ccc(Br)cc1 | inactive
33 | COc1ccc(N2C(=O)CC(N3CCC(C(N)=O)CC3)C2=O)cc1 (centres undefined) | 25.1 µM (active)
34 | CCc1cccc(C)c1NS(=O)(=O)c1cc(Br)cnc1N | inactive
35 | O=C(NCCc1ccccn1)c1cccnc1Oc1ccc(Cl)cc1 | inactive
36 | CCCCn1c(N)c(N(CCC(C)C)C(=O)COC(=O)c2ccc(CC)cc2)c(=O)[nH]c1=O | inactive
37 | COc1ccc(C(=O)CN2C(=O)NC3(CCc4ccccc43)C2=O)c(OC)c1 (centres undefined) | inactive
38 | Cc1cccc(N2CCN(Cc3nc(C4CC4)no3)CC2)n1 | inactive
39 | COc1cccc(CN2CCNC(=O)C2CC(=O)N(C)CCc2ccccn2)c1 (centres undefined) | inactive
40 | CC(=O)NC(CC(=O)Nc1cccc(S(=O)(=O)N2CCCC2)c1)c1ccccc1 (centres undefined) | inactive
41 | COc1cc(/C=N/NC(=O)Nc2ccccc2)ccc1OCCOc1ccccc1C | inactive
42 | Cc1ccccc1OCC(=O)NCC(=O)OCC(=O)c1ccc2ccccc2c1 | inactive
43 | CN(C)S(=O)(=O)c1ccc2oc(SCC(=O)Nc3ccccc3F)nc2c1 | inactive
44 | CCn1cc(C(=O)N[C@@H](C)C(=O)NCCO)c(=O)c2cc3c(cc21)OCO3 | inactive

Row | SMILES | Potency
45 | O=C(O)c1ccc(N=NN2CCOCC2)cc1 | inactive
46 | O=C(NC1CCCC1)C(c1c(F)cccc1Cl)N(C(=O)c1csnn1)C1CC1 (centres undefined) | inactive
47 | Cc1ccc2nc(SC(C)C(=O)NCc3ccco3)[nH]c2c1 (centres undefined) | inactive
48 | CC1(C(=O)Nc2ccc3c(c2)OCCO3)CSCC(=O)N1CCOc1ccccc1 (centres undefined) | inactive
49 | CCCOc1ccc(NC(=O)CC2C(=O)N(C)C(=S)N2Cc2ccc3c(c2)OCO3)cc1 (centres undefined) | inactive
50 | O=C(/C=C/c1ccc(Cl)cc1)Nc1ccc(Br)cn1 | inactive
51 | COc1cc(/C=N/O)cc(Br)c1OCc1cccc(Cl)c1 | 10 µM (active)
52 | COc1ccc(CCN2C(=O)CC(N3CCC(C(N)=O)CC3)C2=O)cc1OC (centres undefined) | inactive
53 | CCCNC(=O)c1ccccc1NC(=O)CSCc1ccc(OC)cc1 | inactive
54 | CCOC(=O)C1=C(CC)Nc2ccccc2N=C1N | inactive
55 | Cc1cc(NC(=O)CSc2nccn2-c2ccc([N+](=O)[O-])cc2)no1 | inactive
56 | CC(C)(C)C(=O)Nc1ccc(C(=O)N/N=C/c2ccccc2OC(=O)c2ccc(Cl)cc2Cl)cc1 | inactive
57 | O=C(OCC(=O)N1CCN(c2ccccc2)CC1)c1ccc([N+](=O)[O-])s1 | 39.8 µM (active)
58 | CCOC(=O)N(Cc1ccccc1)C1CC1 | inactive
59 | Cc1nn(CC(=O)N2CCCCC2)c(=O)c2nn(-c3ccccc3)c(C)c12 | inactive
60 | Cc1c(C(=O)OCC(=O)N(CCC#N)c2ccccc2)oc2c1ccc1ccccc12 | inactive
61 | Cc1nn(C)c(C)c1S(=O)(=O)N1CCc2ccccc21 | inactive
62 | COc1ccccc1C(=O)NCc1nnc(SC(C)C(=O)Nc2nccs2)n1C (centres undefined) | inactive
63 | O=C(COc1ccccc1Cl)Nc1ccccc1C(=O)NC1CC1 | inactive
64 | O=C(Nc1ccc(F)cc1)Nc1nnc([C@H]2C[C@H](O)[C@@H](CO)O2)s1 | inactive
